In all, about 39,000 sequences were measured (“fluorescence intensity (a.u.)”: median about 4,300, highest 2% from about 39,000 on). The list comes from a sample in which the highest values are over-represented; it also holds similar and randomly drawn sequences.

This test has as its target T1, OsSMF1 (Oryza sativa, UniProt Q6ZLB0 1-436).
T1 sequence: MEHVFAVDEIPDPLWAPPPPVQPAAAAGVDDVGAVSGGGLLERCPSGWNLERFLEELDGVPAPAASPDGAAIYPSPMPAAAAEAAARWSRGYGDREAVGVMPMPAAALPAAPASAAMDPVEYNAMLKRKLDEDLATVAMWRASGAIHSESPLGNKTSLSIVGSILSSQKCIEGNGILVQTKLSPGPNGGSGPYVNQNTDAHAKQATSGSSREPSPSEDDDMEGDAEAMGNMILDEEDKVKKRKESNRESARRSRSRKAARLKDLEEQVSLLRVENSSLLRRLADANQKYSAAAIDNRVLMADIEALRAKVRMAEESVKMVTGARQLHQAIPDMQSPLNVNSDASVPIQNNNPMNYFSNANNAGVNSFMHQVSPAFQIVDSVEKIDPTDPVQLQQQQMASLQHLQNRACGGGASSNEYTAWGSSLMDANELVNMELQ
Briefly: protein-binding microarray (RPBM); PBS, 2% BSA, 51.3 ng/ul salmon testes DNA, 50 uM zinc acetate, 200 nM TF, 25 C, 1 h; high values mean tight binding. To be noted: protein: recombinant; tags: N-terminal polyhistidine and DsRed monomer fusion (pET32a); chain copies: 2; label: CyDye5-dUTP incorporated in the synthesized complementary strand; 3' TTTTT single-stranded linker to array surface; dsDNA, one strand shown. The essentials: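 Binding signal is defined as the fluorescence intensity of each feature in arbitrary units, read on an Axon 4000B scanner. Transcription factors with N-terminal polyhistidine and DsRed fusions came from E. coli BL21-CodonPlus and were purified on Ni–NTA. They were incubated at 200 nM for 1 h at 25 °C on a custom Agilent array that had been made double-stranded with Cy5-dUTP, with 50 µM zinc acetate present, and the array was washed.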
For “ATGCAGCCACACGGATGTTGGACGTCATTGTCTATAGTGTCGGAGTCACCTAGTGCAG”, the binding signal is 4580 fluorescence intensity (a.u.).
Regarding “TACAGTATGTTGTGGAAGGCCTTTGAATTATATTGCATTACGGAGTCACCTAGTGCAG”, the binding signal was 49000 fluorescence intensity (a.u.).
For the sequence “AAATATAATAAATTTAATGTTAACATATTTTACACGTAAGCGGAGTCACCTAGTGCAG”, the binding signal is 9740 fluorescence intensity (a.u.).
The figure for “GAGTTGAGTTTAGACTTTCTAGAGTGGTATATGTATGTTTCGGAGTCACCTAGTGCAG” is 40900 fluorescence intensity (a.u.).
As to “GCTGGCCCATCTCCTTGCCCACCCATGGGCCTGAAAGCCGCGGAGTCACCTAGTGCAG”, the binding signal was 49900 fluorescence intensity (a.u.).
For the sequence “ATACGATACCATAGGTATGTCAGCATGATATATATGTACTCGGAGTCACCTAGTGCAG”, the binding signal is 3890 fluorescence intensity (a.u.).
Consider “GCCCACATCCATCCCGTCACCCGCCCACTCGCCGTCGCACCGGAGTCACCTAGTGCAG”, for which the binding signal was 3490 fluorescence intensity (a.u.).
Regarding “ATTGATGTTACATGCCTCGCAAGCGATGACACGGCAAGCTCGGAGTCACCTAGTGCAG”, the binding signal was 5060 fluorescence intensity (a.u.).
For the sequence “CATAGATTAATATGAAATATATAACTCCACAAATATGCAACGGAGTCACCTAGTGCAG”, the binding signal is 3500 fluorescence intensity (a.u.).
For the sequence “TCCTGTCCTTCTTTCTCTTCAAGTCCTTCCTCTTCACTCCCGGAGTCACCTAGTGCAG”, the binding signal was 65500 fluorescence intensity (a.u.).
Next, “GGATAAGTGCCCCTACCAATAGGTGGACCCTTGTCACTGGCGGAGTCACCTAGTGCAG”: 19300 fluorescence intensity (a.u.); “ATGCAGGCCACCTCACGCCACACGCTGTATCGCGCCCATACGGAGTCACCTAGTGCAG”: 5790 fluorescence intensity (a.u.); “TTTTCATTTTAGTGCCACGTAAGCACCACATCGATGCCACCGGAGTCACCTAGTGCAG”: 41200 fluorescence intensity (a.u.).
As for “TTTGAGCGCCGCTCGACTATGTCATGAAGCAACGTGGCACCGGAGTCACCTAGTGCAG”, the binding signal was 7750 fluorescence intensity (a.u.).
The figure for “ATTGCTTTATATGGTTATTTAAGTTTATTTTGCATCCCTACGGAGTCACCTAGTGCAG” is 22600 fluorescence intensity (a.u.); for “ATCGCCCCGCTGACCGCCTCCTCCCGCGGCTGTCCGAGCGCGGAGTCACCTAGTGCAG” it is 41300 fluorescence intensity (a.u.).
On to “CGTCCGTGCGAATGATTGCATCTGCGCGAGCGACGCCGTTCGGAGTCACCTAGTGCAG”, for which the binding signal was 3430 fluorescence intensity (a.u.).
As for “GATTAATTGATTTATTTCTTTCTGCTTTACCCGGTCGCCACGGAGTCACCTAGTGCAG”, the binding signal is 19200 fluorescence intensity (a.u.).
In the case of “GCGCGCCACGCCACGCCACGCGCCCACGCCTCGCCTCGCCCGGAGTCACCTAGTGCAG”, the binding signal is 10000 fluorescence intensity (a.u.).
With “CCCAGCCCGGCGTCCCCTTCTCGGCTTCCTCCTCCACCATCGGAGTCACCTAGTGCAG”, the binding signal is 4100 fluorescence intensity (a.u.).
For “TCAAGATCCAACAGCTTGTCTCGTGCTCGTCACAGCTTCTCGGAGTCACCTAGTGCAG”, the binding signal is 3230 fluorescence intensity (a.u.).
“GATCATGAGCTCCACGGCGGCCAACGTGGCGGCGCCGACGCGGAGTCACCTAGTGCAG”: the binding signal is 8640 fluorescence intensity (a.u.).
In the case of “CATCTATCATATAACAACAACACAATGACACAACACTGGACGGAGTCACCTAGTGCAG”, the binding signal is 4510 fluorescence intensity (a.u.).
On to “CAAATAGAACATAGCCATACGAAATGACTCACTAACCTCTCGGAGTCACCTAGTGCAG”, for which the binding signal was 4910 fluorescence intensity (a.u.).
For “CTCCTCCTCCTCCAGACCTCCACGCGAGCGTGCCCCGGGGCGGAGTCACCTAGTGCAG”, the binding signal is 4470 fluorescence intensity (a.u.).
For “ACCACTCTACCACAACCATTACGCTATCCGCCACGAGCAACGGAGTCACCTAGTGCAG”, the binding signal was 3270 fluorescence intensity (a.u.).
Next, “CCGCCTGACACGTGTAAGAGCAAGTTTAATAGTATAGCCCCGGAGTCACCTAGTGCAG”: 13800 fluorescence intensity (a.u.); “GAGCTCCGCCAGTACGAGTACAGACCCAGCTTCGCCGGCGCGGAGTCACCTAGTGCAG”: 3580 fluorescence intensity (a.u.).
With “CAACAGCAGCAGCTACAACGCGGCATCCATGGCCGCCGCGCGGAGTCACCTAGTGCAG”, the binding signal is 53300 fluorescence intensity (a.u.).
For the sequence “TTAGCTTCACAGTTCACTGTAGCGTCTAGAAGAGGAACAGCGGAGTCACCTAGTGCAG”, the binding signal was 63300 fluorescence intensity (a.u.).
As for “CACGCGCCGGTGCCTTGCGCCGTCACCGTGCCAGCCCAGCCGGAGTCACCTAGTGCAG”, the binding signal was 5670 fluorescence intensity (a.u.).
On to “ACGTCCACGAGTCCATGTCATGACACACCCCAAGTTGCTGCGGAGTCACCTAGTGCAG”, for which the binding signal was 5510 fluorescence intensity (a.u.).
Take “TATATACAAGTTCACCCCGAAACCTAGTCAGAGTATGACACGGAGTCACCTAGTGCAG”: the binding signal is 4240 fluorescence intensity (a.u.).
Consider “GCTTGCTTTGTCACATGCAGTTTTACACCTTTTATTTCTCCGGAGTCACCTAGTGCAG”, for which the binding signal is 6070 fluorescence intensity (a.u.).
“TCCACCACACGTGTCTATATCGCTTCCTTCCATTCCATCACGGAGTCACCTAGTGCAG”: the binding signal was 7170 fluorescence intensity (a.u.).
For “GTGATATTCTGTCTTCCTGTGATATCAGCACTGTTTTATGCGGAGTCACCTAGTGCAG”, the binding signal was 3450 fluorescence intensity (a.u.).
Regarding “AAATAATGTGGCCGGACGGGCGGTAGGGTCCTGGCAGCAGCGGAGTCACCTAGTGCAG”, the binding signal was 28000 fluorescence intensity (a.u.).
The figure for “GGCAAACCAGTAACTAGAAACCACGTTATTCAAAAGCATTCGGAGTCACCTAGTGCAG” is 3940 fluorescence intensity (a.u.).
Take “ATCAGCAAGAATGCGAGGGAGACGGCGGAGAGCTCGGGAACGGAGTCACCTAGTGCAG”: the binding signal was 43000 fluorescence intensity (a.u.).
Regarding “CCGCTCCGCCTACTCTGGCCACGCGCTGACGCCGCGTCCCCGGAGTCACCTAGTGCAG”, the binding signal is 7060 fluorescence intensity (a.u.).
Consider “GATTTGCTTACATGAATAAGGTTGATTTGCATCGGCAAGACGGAGTCACCTAGTGCAG”, for which the binding signal was 4000 fluorescence intensity (a.u.).
Turning to “CCGGCCACCGCCCTCCCGCCGCACGGGCCACCGGCCACCGCGGAGTCACCTAGTGCAG”, the binding signal is 3460 fluorescence intensity (a.u.).

For the origin of these results see publication PMC7819943, “Rice protein-binding microarrays: a tool to detect cis-acting elements near promoter regions in rice”.
